SMILES strings stand for the structures. Results filed as inconclusive are left out. Entries that show only a call come without a potency. More than one record can exist for a structure, and the calls need not agree. Activity calls are given as the source filed them. Calls follow the shape of the dose curve; as a rule, active = well fitted cell-killing curve with a large enough effect in the repeat runs; inconclusive = weak or mixed curves, or effect the other way; inactive = flat fitted curve, though single readings scatter.
Potency is read from the fitted curve at half-maximal effect.

The assay in a line: qHTS RealTime-Glo MT Cell Viability Assay in HEK293 cells - 32 hour (AID 1224868). Also: nearly all actives have a fitted effect of over 50% in size. As to activity change, negative = cytotoxic: top concentration of the series differs between compounds. The note with it: RealTime-Glo luminescence; series mostly up to 76.8 µM. An excerpt: National Center for Advancing Translational Sciences [NCATS]
NIH Chemical Genomics Center [NCGC]
U.S. Environmental Protection Agency [EPA]
National Institutes of Environmental Health Sciences [NIEHS]
National Toxicology Program [NTP]
U.S. Food and Drug Administration [FDA]
Measure of cell viability is critical in the cell-base assay. Analysis of cell viability is necessary for the characterization of cell responses to cytotoxic drugs and environmental stress. A RealTime-Glo MT Cell Viability Assay to monitor cell viability in real time of continues cell culture during 40 hours of compound treatment was used to screen Tox21 10K library compounds in Hek293 cells. The RealTime-Glo MT Cell Viability Assay is a nonlytic, homogeneous, bioluminescent method to measure cell viability in real time using a simple, plate-based method. The assay involves adding NanoLuc luciferase and a cell-permeant prosubstrate to cells in culture. Viable cells reduce the proprietary prosubstrate to generate a substrate for NanoLuc luciferase. This substrate diffuses from cells into the surrounding culture medium, where it is rapidly used by the NanoLuc Enzyme to produce a luminescent signal. The signal correlates with the number of viable cells, making the assay well suited for cytotoxicity studies.
Tox21 Assay Protocol Summary:
The mixture of Hek293 cell suspension and reagents were dispensed at 600cells/6 ul/well in 1536-well tissue culture treated black solid bottom plates using a Multidrop dispenser. After the assay plates were incubated at a 37 C/5% CO2 incubator for 5 hours, 23 nL of compounds dissolved in DMSO, positive and negative controls was transferred to the assay plate by a pintool work station. The plates were incubated at 37 C for 40 hours. The luminescence intensity were measured at 0h, 8h, 16h, 24h, 32h and 40h time points using ViewLux plate reader during compound treatment.
Background: Quantitative high-throughput screening tests each substance at several concentrations.
Turning to `C#CC(C)(C)O`, the Potency entry is “inactive”.
The same measure, in the same setting: under `CCc1ccc(C2CCNCC2)cc1` stands “inactive”.
As to `CC(=O)OCC1=C(C(=O)O)N2C(=O)[C@@H](N)[C@H]2SC1`, the activity change, negative = cytotoxic was 19.8% [at 15.8 µM] (inactive).
With `COc1ccccc1OC`, the Potency result is “inactive”.
With `C[N+]1(C)CCCCC1`, the Potency entry was “inactive”.
Still for that read-out and setting: the result for `NC(=O)OCCCc1ccccc1` reads “inactive”; that for `CCOc1cc(OP(=S)(OC)OC)nc(CC)n1`, “inactive”; that for `CC(=NC#N)N(C)Cc1ccc(Cl)nc1`, “inactive”.
For `CCNP(=S)(OC)O/C(C)=C/C(=O)OC(C)C` (stereo not given), the Potency entry is “inactive”.
Still for that read-out and setting: under `CC(Cc1ccccc1)NCCCCl` (stereo not given) stands “inactive”; under `CCC1(c2cccc(O)c2)CCCCN(C)C1` (stereo not given), “inactive”.
In the case of `O=C/C=C/c1ccco1`, the Potency entry was “inactive”.
On to `ClC1=C(Cl)C2(Cl)C(CBr)CC1(Cl)C2(Cl)Cl` (stereo not given), for which the Potency is 49 µM (active) and inactive.
The same measure, in the same setting: under `CCN[C@@H](C)Cc1ccccc1` stands “inactive”; under `ClCOCCl`, “inactive”.
For `CC(C)(N)Cc1ccccc1Cl`, the Potency entry was “inactive”.
`CC(C)(N)Cc1ccc(Cl)cc1`: the Potency entry was “inactive”.
On the same count and under the same terms, the result for `Cn1c(CCCC(=O)O)nc2cc(N(CCCl)CCCl)ccc21` reads “inactive”; that for `Cn1c(N)nc2c3cccnc3ccc21`, “inactive”; that for `COC(=O)c1ccc(CBr)cc1`, “inactive”.
The same measure, in the same setting: the result for `O=P(O)(O)c1ccccc1` reads “inactive”; that for `O=C(Cl)OCc1ccccc1`, “inactive”.
On to `ClCC1CO1` (stereo not given), for which the Potency result is “inactive”.
On the same count and under the same terms, under `C=CCCC#N` stands “inactive”.
`COC[C@@H](NC(C)=O)C(=O)NCc1ccccc1`: the Potency entry is “inactive”.
The same measure, in the same setting: the result for `CCCCOC(C)=O` reads “inactive”.
Same read-out and setting: under `CCCCS(=O)(=O)Cl` stands “inactive”; under `CCN1CCCC1CNC(=O)C(O)(c1ccccc1)c1ccccc1` (stereo not given), “inactive”; under `NNC(N)=O`, “inactive”.
On the same count and under the same terms, the result for `COc1ccc(C=O)cc1O` reads “inactive”; that for `CCOC(=O)C(SP(=S)(OC)OC)c1ccccc1` (stereo not given), “inactive”.
With `CCOC(=O)C(Cl)Cc1cc(-n2nc(C)n(C(F)F)c2=O)c(F)cc1Cl` (stereo not given), the Potency result is “inactive”.
Still for that read-out and setting: under `CCCOC(=O)c1cncn1C(C)c1ccccc1` (stereo not given) stands “inactive”; under `CCC1(c2ccccc2)C(=O)N(COC)C(=O)N(COC)C1=O`, “inactive”; under `O=C1CCCCC1Cl` (stereo not given), “inactive”.
Same read-out and setting: the result for `C=CCc1cc(OC)c2c(c1)OCO2` reads “inactive”; that for `CCOP(=S)(OCC)Oc1ccc(Cl)cc1Cl`, “inactive”; that for `ClCCCCl`, “inactive”.
As for `O=[N+]([O-])c1cccc(CCl)c1`, the Potency entry was “inactive”.
Take `C[C@]12C=CC(=O)C=C1CC[C@@H]1[C@@H]2CC[C@@]2(C)[C@H]1CC[C@]2(C)O`: the Potency result was “inactive”.

(Values after PubChem BioAssay (Tox21).)
